The chains are these.
T1: UNK ZnF1-6 (called full-length) (human, UniProt Q9C0B0 30-357)
T1 sequence: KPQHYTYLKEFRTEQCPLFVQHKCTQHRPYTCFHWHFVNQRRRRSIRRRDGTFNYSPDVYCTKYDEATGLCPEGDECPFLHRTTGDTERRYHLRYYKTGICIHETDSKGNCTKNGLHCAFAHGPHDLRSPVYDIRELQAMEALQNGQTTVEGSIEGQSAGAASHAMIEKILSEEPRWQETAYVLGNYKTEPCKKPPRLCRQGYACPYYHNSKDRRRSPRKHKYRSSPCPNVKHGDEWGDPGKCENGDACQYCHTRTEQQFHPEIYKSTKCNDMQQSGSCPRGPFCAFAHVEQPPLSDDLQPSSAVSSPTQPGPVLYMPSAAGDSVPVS

B1: ENSG00000198589:be:win_7901|CDS|ENSG00000198589|bound_else_gene|NA|bound_elsewhere_windowed (ssRNA)
RNA: GGGAGUUCUACAGUCCGACGAUCCUCGUUCUGAGUCAUAUAUUGGGGGAAAUUGCUACAUUCUCUCAGGGUCACGUGAUGCAACUCUUUUGCUGUGGUAUUGGAAUGGAAAAUGCAGUGGGAUUGGAGAUAACCCAGGCAGUGCAACAGAGGAUUGAGCAUCA
B2: chr13:106491723:106491923:-|3pUTR|ENSG00000125266|msi1|total|mutant (ssRNA)
RNA: GGGAGUUCUACAGUCCGACGAUCCAGACUCAGCUGCUAUACUUAUCACAUUUUAUUAAACACAGGGAAAGCAUUCCGGAGAACCGCAGAGAGCCAAAUCUGACCUAAAAGUUGAAAAGCCAAAGGUCAAACAGGCUGUAAUUCCAACAGAGGAUUGAGCAUCA
B3: chr1:178849534:178851128:-|three_prime_utr|ENSG00000116194|control|control|control (ssRNA)
RNA: GGGAGUUCUACAGUCCGACGAUCCUACACAGAAAGUUUUUAAAAUGAAUUUUACCGUAACUAUAAAAGGGAACCUAUAAAUGUAGUUUCAUCUGUCGUCAAUUACUGCAGAAAAUUAUGUGUAUCCACAACCUAGUUAUUUUACAACAGAGGAUUGAGCAUCA
B4: chr1:93361585:93361687:+|3pUTR|ENSG00000117505|unk|FALSE|unique (ssRNA)
RNA: GGGAGUUCUACAGUCCGACGAUCUUUAACUUGUAGUUAUAGUUUACUUAUUGUUUUUAGAAUUACUUUUACAUUUUCCCAACUAGAUGGCCUAGAGUCCAACAUUACCUUUUGAGAUGACAUUAUUGUCUCCAUAAUUGAGUGCAACAGAGGAUUGAGCAUCA
B5: chr1:93361585:93361687:+|3pUTR|ENSG00000117505|unk|total|mutant (ssRNA)
RNA: B4 RNA with U33C, A34C, U39C, A40C, U57C, A58C, U83C, A84C, U92C, A93C
B6: chr10:16593140:16593241:-|3pUTR|ENSG00000148484|unk|FALSE|unique (ssRNA)
RNA: GGGAGUUCUACAGUCCGACGAUCUUAUUUUUCUUUUCACUCUCUUUCUAAUGCUUCCCACCUUACCUUUUAGAUUCUUUUGCUAGGUGGGAGAUUGUUAUAAGGUCUUUAAACCAUUUCCAUUUGUUUCUUUAACAUUACCAACAACAGAGGAUUGAGCAUCA
B7: chr1:162523450:162523604:+|3pUTR|ENSG00000152332|msi1|FALSE|unique (ssRNA)
RNA: GGGAGUUCUACAGUCCGACGAUCAGACUAAGUUGUGCCAGAUGUAAAUCAACCCCUCUUUUAGUUUACUUUAGACUUUGUAUUAGCUCAUCUUUUUUGUAGUAAAUCUAUAGUUUUAAGGUUUCUCAAGAUGUGGCUCUACCUCAACAGAGGAUUGAGCAUCA
B8: chr2:5695263:5695412:+|3pUTR|ENSG00000176887|msi1_unk|FALSE|overlapping (ssRNA)
RNA: GGGAGUUCUACAGUCCGACGAUCUGGUGAUAUAGACCUCAGAGCUGUUAUCUUAGUUUAAAGAUUGUAUAUGUACUGUACUAUAGUAGGACUUUAUGUAUCUCAUACGCUGUGAUGUGGAUGGGGCCCCAGAUGGAAGGUUUGCAACAGAGGAUUGAGCAUCA
B9: chr1:9729969:9730061:-|3pUTR|ENSG00000171603|msi1_unk|total|mutant (ssRNA)
RNA: GGGAGUUCUACAGUCCGACGAUCGUUUUUAUUUUUUCCAAACCCGUGCAUGUAUAAAUAAUGGCAGGAUGGGGGGUACUGUGCCGAUGAUUAACUGACUUUUUAAUAUUUUGUAAAUAAAUCGGAUUCCUUGUGUCCUUUGUGCAACAGAGGAUUGAGCAUCA
B10: chr11:119045269:119045370:-|3pUTR|ENSG00000149428|msi1|FALSE|unique (ssRNA)
RNA: GGGAGUUCUACAGUCCGACGAUCUGUGGUUAAAAAUGGAAACUGUUCUCCUCCCCAGCCCCACUCCCUGUUCCCUACCCAUAUAGGCCCUAAAUUUGGGAAAAAUCACUAUUAAUUUCUGAAUCCUUUGCCUGUGGGUAGGAACAACAGAGGAUUGAGCAUCA
B11: chr14:53039561:53039662:-|3pUTR|ENSG00000100523|unk|total|mutant (ssRNA)
RNA: GGGAGUUCUACAGUCCGACGAUCUCAAACUAUAUUUUUGUUACAGCAAACUACAUUCCAUUUGCCUUUAAAUGCUUGCAUUUCCGUUAUUGUACUGGCUACCUGUUUUUGUCUGCCCAGCAUCCUGUUUCCCCUCCUUUUGGACAACAGAGGAUUGAGCAUCA
B12: chr10:17315694:17315795:-|3pUTR|ENSG00000148488|unk|FALSE|unique (ssRNA)
RNA: GGGAGUUCUACAGUCCGACGAUCCUUCUUCCUCCCUGUCCAUCCCACCCUCGUCCCCAGAAAAUUCCUAAUCUGUUUUUCUAUAGACAUUUACAUUUUUACACUAUAGACUGUUUACAUUUUUUAGAAUUUUAUAUAAAUGGACAACAGAGGAUUGAGCAUCA
B13: chr3:89481969:89482070:+|3pUTR|ENSG00000044524|msi1|FALSE|unique (ssRNA)
RNA: GGGAGUUCUACAGUCCGACGAUCAUAUGUGUUUACUUUAAACUUGUCUUUUCAAAAUAUUACUCAGUUUAUGUUGUACAAUGUAGAUGGCCUCUUACUAAUGUAAAAUGAUUUGUAGUGGAAACAUUUAUAUUUUUAUAAUAACAACAGAGGAUUGAGCAUCA
B14: chr15:52550141:52550321:-|3pUTR|ENSG00000128989|msi1|FALSE|unique (ssRNA)
RNA: GGGAGUUCUACAGUCCGACGAUCAGAUGUCACUUUAGUAAAAUACCAAUUUAGUUUUACUUGUGGCUUAUCUAGUUAGAACUUAGCAGACUUUACUGGGACAAGUUUACUGCUCUUGUAGGAGCUCCUCUCACAAGUAGUUGUCAACAGAGGAUUGAGCAUCA
B15: chr1:9729969:9730061:-|3pUTR|ENSG00000171603|msi1_unk|FALSE|overlapping (ssRNA)
RNA: B9 RNA with C43U, C44A, C83U, C84A
B16: chr1:180885316:180885399:+|3pUTR|ENSG00000143324|msi1_unk|FALSE|overlapping (ssRNA)
RNA: GGGAGUUCUACAGUCCGACGAUCUUGGCAGCCAUUUCUCCCAGCAGUUUUAAAGGAUGAACAUUGGAUUUCAUGCCAUCCCAUAGAAAACCUGUUUUAAAAUUUUAGGGAUCUUUACUUGGUCAUACAUGAAAAGUACACUGCCAACAGAGGAUUGAGCAUCA
B17: chr11:113276847:113276948:+|3pUTR|ENSG00000149294|msi1|FALSE|unique (ssRNA)
RNA: GGGAGUUCUACAGUCCGACGAUCAGAAGGGAAAAGCCAGCCCUUUGUAUAGAAAUUUUGCUUUUUUUUCCCUCAUUCUACUUUAGAACUGCAAGCUUGUGCACUGUGGAUGCGUGAAUAUUUUAGUGUGAAACGUGUUUUUGUCAACAGAGGAUUGAGCAUCA
B18: chr5:16663783:16663884:-|3pUTR|ENSG00000145555|msi1|FALSE|bound_elsewhere (ssRNA)
RNA: GGGAGUUCUACAGUCCGACGAUCUGAGGAUACAAAAUUCACAGAUGCUCAAGUCCCUGCUAUACAGUGGUAUAAUAUUUGCAUAGAACCUGCACACAUCUUUCCUUACCCUUUAAAUCAUCUCCAGGUUACAGAUACCUAGCACAACAGAGGAUUGAGCAUCA
B19: chr1:186359875:186359976:-|CDS|ENSG00000047410|msi1_unk|FALSE|overlapping (ssRNA)
RNA: GGGAGUUCUACAGUCCGACGAUCGGAAACUCAGGAUCAGUUGCUUUUGGAGAAACUAGAGAACAAAAGAAUUAAUAAGUACCUAGAUGAAAUAGUGAAAGAAGUGGAAGCCAAAGCACCAAUUUUGAAACGCCAGCGUGAGGACAACAGAGGAUUGAGCAUCA
B20: chr3:97755980:97756081:+|3pUTR|ENSG00000080224|unk|total|mutant (ssRNA)
RNA: GGGAGUUCUACAGUCCGACGAUCUAAUUAAAAAUCUCUUUCCUACCUUCCGUAAUUUGCCGGAUGAACUGUAUGCAUUCCGACCGAAAUUGCUUUUGUUAAAUUUACAUUUAAACACAUCUUCAUUCACUCCGAGAAGCCAUACAACAGAGGAUUGAGCAUCA
B21: chr1:32196777:32196878:+|3pUTR|ENSG00000084652|msi1|FALSE|unique (ssRNA)
RNA: GGGAGUUCUACAGUCCGACGAUCUUUGAAGCUAGUUCAUUGUCCUGCAGGUCCCUUCAUCUUCCAUACCUAGCCCACUCUUUUAGCCCUUACCUUAAAUCUCUCAGAUAAGUUGGUUCACAAAGAAUGUUAAGUACUGAAUCACAACAGAGGAUUGAGCAUCA
B22: chr2:223975255:223975490:-|3pUTR|ENSG00000135919|msi1|FALSE|bound_elsewhere (ssRNA)
RNA: GGGAGUUCUACAGUCCGACGAUCUUUAAAUUCUUUUCCCCCAUCCCCCUCCAAAGUCUUGAUAGCAAGCGUUAUUUUGGUGGUAGAAACGGUGAAAUCUCUAGCCUCUUUGUGUUUUUGUUGUUGUUGUUGUUGUUGUUUUAUCAACAGAGGAUUGAGCAUCA

Where a chain is given by its changes, count along the chain named. Over roughly 5,800 sequences, “enrichment r” has its median near 0.68; the highest 2% begin near 11. What follows is part of a selection rich in the highest values, with near analogues and random picks from the rest.

The test addresses T1, UNK ZnF1-6 (called full-length). The experiment in a line: nsRBNS (natural sequence RNA bind-n-seq); RBNS binding buffer (assumed for nsRBNS): 25 mM Tris pH 7.5, 150 mM KCl, 3 mM MgCl2, 0.01% Triton X-100, 500 ug/ml BSA, 20 U/ml SUPERase-In, 4 C; UNK is unkempt and MSI1 is Musashi-1; names of the RNAs are library labels; protein concentration not given here; high values mean tight binding.
Turning to B1, the binding signal came out at 0.728 enrichment R.

On to B2, for which the binding signal was determined as 1.05 enrichment R.

For B3, the binding signal is 2.6 enrichment R.

Molecule B4 registered a binding signal of 152 enrichment R.

B5 gave a binding signal of 4.48 enrichment R.

In the case of B6, the binding signal was 4.14 enrichment R.

B7 registered a binding signal of 58.2 enrichment R.

B8 came in with a binding signal of 1.36 enrichment R.

B9 had a binding signal of 1.54 enrichment R.

With B10, the binding signal was determined as 0.528 enrichment R.

Take B11: the binding signal turned out to be 0.468 enrichment R.

B12: the binding signal stood at 25.2 enrichment R.

On to B13, for which the binding signal came out at 1.68 enrichment R.

B14 registered a binding signal of 2.25 enrichment R.

Molecule B15 came in with a binding signal of 22 enrichment R.

B16: the binding signal stood at 1.91 enrichment R.

Molecule B17 registered a binding signal of 1.38 enrichment R.

With B18, the binding signal worked out at 0.456 enrichment R.

B19 yielded a binding signal of 4.28 enrichment R.

With B20, the binding signal is 0.569 enrichment R.

Regarding B21, the binding signal worked out at 1.19 enrichment R.

B22: the binding signal amounted to 2.44 enrichment R.

The record behind these values is paper PMC12136788.
